Hits are enriched below; roughly 9.2% of the tested compounds scored in any of these assays.
NPC1 promoter act – NPC1 promoter activation; Potency, µM (titrated, usually from 9.22 µM), hits mostly activators; Huh7 NPC1 promoter luciferase reporter, 24 h; 2.4% of 320,000 active; note: nearly all actives have a fitted effect of over 60% in size
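Compounds in DMSO were transferred onto Huh7 NPC1-luciferase reporter cells pre-incubated 2 h; after 24 h at 37 °C, Amplite reagent was dispensed and luminescence recorded 10 min later.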
SMN2 splice enh – enhancers of SMN2 splice variant expression; HEK293 SMN2-luciferase splicing reporter, luminescence, 30-36 h; Potency, µM (highest dose often 46.1 µM), hits mostly activators; 2.8% of 210,000 active; note: nearly all actives have a fitted effect of over 55% in size
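HEK293 cells carry an SMN2 […]–luciferase reporter in which exon 7 inclusion puts luciferase in frame. Cells were plated 10-12 h before compound addition, then incubated 30-36 h at 37C. ONE-Glo luminescence was read; sodium butyrate at 4.5 mM final served as control.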
Rab9 promoter act – activates the Rab9 promoter; 2.8% of 320,000 active; AID 485297; Huh7 Rab9 promoter-luciferase reporter, luminescence, 24 h; Potency, µM (titrated, usually from 9.22 µM), actives largely listed as activators; note: nearly all actives have a fitted effect of over 60% in size
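Luminescence read-out: Huh7 cells stably expressing Rab9-luciferase, treated 24 h with compound at 37 °C, then lysed with luciferase reagent for 10 min at ambient before reading.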
FLuc modulator – firefly luciferase modulation, counter-screen for miR-21 project; Potency, µM (doses to about 57.5 µM), actives largely listed as inhibitors; purified FLuc, Km substrates, luminescence inhibition; P08659; AID 588342; 6.9% of 360,000 active; note: nearly all actives have a fitted effect of over 55% in size
Target sequence (P08659 whole entry, looked up): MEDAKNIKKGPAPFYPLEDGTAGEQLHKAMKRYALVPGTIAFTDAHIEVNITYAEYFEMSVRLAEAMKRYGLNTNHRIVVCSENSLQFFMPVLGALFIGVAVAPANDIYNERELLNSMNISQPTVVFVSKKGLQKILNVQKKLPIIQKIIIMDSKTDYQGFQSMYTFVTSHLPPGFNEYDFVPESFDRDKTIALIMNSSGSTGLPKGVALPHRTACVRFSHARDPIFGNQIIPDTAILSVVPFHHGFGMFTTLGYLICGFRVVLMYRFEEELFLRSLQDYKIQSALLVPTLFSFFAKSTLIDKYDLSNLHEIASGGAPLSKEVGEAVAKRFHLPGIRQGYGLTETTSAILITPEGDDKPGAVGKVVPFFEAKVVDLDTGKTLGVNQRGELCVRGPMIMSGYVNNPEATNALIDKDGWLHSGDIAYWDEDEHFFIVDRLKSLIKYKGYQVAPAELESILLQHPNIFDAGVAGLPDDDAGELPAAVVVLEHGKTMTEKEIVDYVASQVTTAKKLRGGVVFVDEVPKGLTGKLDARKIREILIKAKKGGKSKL
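Purified P. pyralis luciferase (10nM final) with 10uM D-luciferin and 10uM ATP (Km levels) in 50mM Tris acetate pH 7.5, 10mM Mg acetate, 0.01% Tween-20, 0.05% BSA; qHTS 6-point titration, ~60 µM downward; luminescence read.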
ELG1 DNA repair – blocks ELG1-dependent DNA repair in HEK293T cells; HEK293T ELG1-luciferase reporter, luminescence, 16 h; DNA damage induced by 5-fluorouridine; Potency, µM (series often up to 46.1 µM), most hits filed as inhibitors; 2.3% of 330,000 active; AID 504467; note: nearly all actives have a fitted effect of over 55% in size
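Step one: seed 2,000 cells per well. Step two: pin-transfer compound or DMSO alongside 5-fluorouridine. Step three: incubate 16 hr, 37 °C, 5% CO2. Step four: add ONE-Glo, wait 30 min, read luminescence.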
ELG1 genotoxic – genotoxicity induction in ELG1-luciferase HEK293T cells; 1.3% of 330,000 active; Potency, µM (titrated, usually from 46 µM), most hits filed as activators; HEK293T ELG1-luciferase reporter, luminescence, 16 h; note: nearly all actives have a fitted effect of over 60% in size
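After overnight (16 hr) compound treatment at 37 °C, ELG1-luciferase HEK293T cells were lysed with ONE-Glo; luminescence quantified 30 min later at room temperature.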
A number is an active result; 0 = inactive; ? = inconclusive; - = not tested or not shown. Calls come from the whole dose curve; as a rule, active = well fitted curve in the direction sought with a large enough effect; inconclusive = small, poorly fitted or top-dose-only effect, or another doubt; inactive = no such curve, though single readings can be large; an effect the other way counts as inactive or inconclusive.

SMILES	NPC1 promoter act	SMN2 splice enh	Rab9 promoter act	FLuc modulator	ELG1 DNA repair	ELG1 genotoxic
CCOC(=O)c1ccc(N2Cc3ccccc3C2)cc1O	0	-	?	8.49µM	?	?
COc1cccc2[nH]c(C(=O)NC(C)c3ccccc3)cc12 (stereo not given)	0	-	0	0	0	0
Cc1ccc(OC(=O)c2sc3ncn(C)c(=O)c3c2C)cc1	2.8µM	0	2.8µM	?	?	0
COc1ccc(-c2cc(=O)c3ccccc3s2)cc1	1.4µM	4µM	0.89µM	1.1µM	?	2.3µM
Cc1ccc(NC(=S)N2CCC(NC(=O)c3ccc(F)cc3)CC2)cc1C	0	-	0	0	0	0
Cc1ccc(-c2csc(NC(=O)C3CSC4(C)CCC(=O)N34)n2)cc1 (stereo not given)	0	-	0	0	?	0
Cc1ccc(CNC(=O)[C@@H](NC(=O)C2CCN(C(=O)[C@@H](N)CC(C)C)CC2)C(C)C)cc1	0	-	0	0	0	0
Cc1nn(C)c(C)c1S(=O)(=O)N1CCC(C(=O)Nc2ccc3c(c2)OCCO3)CC1	0	0	0	15.1µM	?	18.4µM
COc1cc(/C=N/NC(=O)c2cc(-c3ccccc3OC(C)C)nc3ccccc23)ccc1O	0	?	0	0	?	0
Cc1ccccc1NC(=O)CSc1nc(=O)n(CCN2CCOCC2)c2c1CCCC2	0	-	0	0	0	0
CCOC(=O)c1sc(N/N=C/c2ccc(N(C)C)cc2)nc1C	0	-	?	10.7µM	0	0
O=C(NNC(=S)NC1CCCCC1)c1ccc2c(c1)OCO2	?	5.6µM	1µM	?	?	0
COc1cc(/C=N/NC(=O)c2nc(-c3ccccc3)n(-c3ccccc3)n2)ccc1O	0	0	0	?	?	0
CCSc1nnc(-c2c[nH]c3ccccc23)o1	3.2µM	-	4µM	19µM	?	?
COc1ccc(-c2cn(-c3ccc(OC)cc3)c3[n+]2-c2ccccc2CC3)cc1	0	0	0	0	9.2µM	0
CCc1ccc(/C=N/NC(=O)Cc2cccn2C)cc1	?	-	?	24µM	?	0
COC(=O)c1c(NC(=O)/C(C#N)=C/c2ccc(OC)cc2)sc2c1CCC2	-	0	-	0	-	-
C/C(=N\NC(=O)COc1ccccc1[N+](=O)[O-])c1cccs1	?	25.1µM	3.16µM	23.9µM	?	?
O=C(Cc1cccs1)Nc1nc(-c2ccccc2)cs1	0	0	0	15µM	0	0
O=C(Nc1cccc(F)c1)N1CCC(c2ccccc2)CC1	?	-	0	?	?	?
Nn1c(SCC(=O)Nc2ccc3c(c2)OCCO3)nnc(CCC(=O)O)c1=O	0	-	0	13µM	?	0
CCOc1ccc(NC(=O)c2ccc3c(SCC(=O)O)c4c(nc3c2)CCC4)cc1	-	0	-	23.9µM	-	-
COC(=O)c1ccccc1NC(=O)c1cn(-c2ccc(C)c(C)c2)c(=O)c2ccccc12	0	0	0	0	9.2µM	0
Cc1ccc(C(=O)Nc2cnc3ccccc3c2)cc1	?	-	?	0.076µM	?	?
Cc1cc(/C=C2\C(=N)N3N=C(CC(=O)N4CCOCC4)SC3=NC2=O)c(C)n1-c1ccccc1	0	-	0	11µM	0	0
SMILES	NPC1 promoter act	SMN2 splice enh	Rab9 promoter act	FLuc modulator	ELG1 DNA repair	ELG1 genotoxic
O=C(CC1CCCC1)N1CCN(S(=O)(=O)c2ccccc2)CC1	0	-	0	0	0	0
Cc1ccc(-n2cc(CNCCc3ncc(C)[nH]3)c(-c3ccc(F)cc3)n2)cc1	0	0	0	26.9µM	0	0
Cc1nn(C)c(C)c1/C=C/C(=O)c1ccccc1	?	0	3.55µM	19µM	?	16.4µM
O=C(Nc1ccc(OCc2cc(=O)n3c4c(sc3n2)CCCC4)cc1)c1ccccc1	-	0	-	0	-	-
Nc1cccc(Oc2ccc3c(c2)C(=O)NC3=O)c1	0	-	0	0	?	0
O=C(CN1C2CCCC1CC(NC(=O)C1CCCCC1)C2)Nc1ccccc1C(F)(F)F (stereo not given)	0	-	0	0	15µM	0
Cc1ccc(/C=c2\s/c(=C(/C#N)C(=O)N3CCCC3)n(Cc3ccco3)c2=O)s1	0	0	0	0	13µM	0
CCCc1cc(C(=O)NC2CCCCC2)no1	4µM	14µM	?	?	?	16µM
COc1ccc(C)cc1NC(=O)Nc1ccccc1OCc1cc(=O)n2ccccc2n1	-	-	-	0	-	-
CCOC(=O)c1ccc(OCC2c3cc(OC)c(OC)cc3CCN2C(=O)Cc2ccc(OC)c(OC)c2)cc1 (stereo not given)	-	-	-	0	-	-
CCCCC(CC)COC(=O)COc1ccc(Cl)cc1Cl (stereo not given)	-	0	-	-	-	-
Cc1ccc(NC(=O)COC(=O)c2ccc(Cl)cc2)cc1S(=O)(=O)N(C)C	0	0	0	0	?	0
CCOc1ccccc1NC(=O)Cn1c(=O)nc(-c2ccccc2F)c2cc(Cl)ccc21	-	-	-	0	-	-
COc1ccccc1-c1nc(COc2ccc(Cl)cc2Cl)no1	3.5µM	-	4µM	8.5µM	?	?
CCCCCCCCNCCS(=O)(=O)NN1CCOCC1	-	-	-	-	?	0
COc1ccc(NC(=O)c2ccccc2O)c(OC)c1	?	?	3.2µM	9.5µM	?	11µM
CS(=O)(=O)Nc1cccc(C2=NN(C(=O)c3ccccc3)C(c3cccs3)C2)c1 (stereo not given)	0	-	0	0	?	0
CCOC(=O)C1=C(COC(=O)/C=C/c2ccccc2F)NC(=O)NC1C (stereo not given)	0	-	0	0	0	0
CC(=O)NNC(=O)CCn1c2c(c3ccccc31)CCCC2	0	-	0	0	0	0
CCN(Cc1ccccc1)S(=O)(=O)c1ccc2c(c1)CC(C)N2C(=O)C1CCC1 (stereo not given)	-	-	-	0	-	-
O=C(NNc1nc(-c2ccc(Br)cc2)cs1)c1ccco1	0	0	?	8.5µM	?	?
CCOC(=O)c1ccc(NC(=O)c2nsc3ccccc23)cc1	-	5.6µM	-	2.4µM	-	-
O=C(Nc1ccc(N2CCCC2)c(Cl)c1)c1cccnc1	3.2µM	16µM	2.8µM	12µM	?	0
O=C(Nc1cccc(O)c1)c1cc(-c2ccc3c(c2)OCO3)on1	?	-	?	0.15µM	?	?
COc1cc(/C=N/NC(=O)C(=O)NCc2cccnc2)ccc1O	0	0	0	0	0	0
O=C(Nc1ccc(NC(=O)c2ccccc2F)cn1)c1ccco1	0.316µM	-	0.562µM	1.9µM	?	?
O=C(Nc1cccc2ccccc12)/C(Cl)=C/c1ccccc1	0	0	0	12µM	?	0
O=C(NCc1ccccc1)c1cnc2n(c1=O)CCS2	0	0	0	0	0	0
CCCCn1c(=S)[nH]c2ccc(N3CCOCC3)cc2c1=O	0	0	0	0	0	0
Cc1cccc(C)c1OCC(=O)Nc1c(C(=O)c2ccc(Br)cc2)oc2ccccc12	-	0	-	0	-	-
